From PubChem BioAssay
DT40 TDP1 CPT = growth inhibition of DT40 Tdp1-/-;hTDP1 cells with camptothecin (screen for TDP1 inhibitors). Potency, µM (titrated, usually from 46.2 µM), hits mostly inhibitors. chicken DT40 Tdp1-/-;hTDP1 cells + 20 nM CPT, ATP luminescence, 48 h. 420,000 compounds, 12% hits; note: nearly all actives have a fitted effect of over 55% in size
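Chicken DT40 Tdp1-/- cells stably complemented with human TDP1 were seeded at 400 cells/well in medium containing 20 nM camptothecin, exposed to pin-transferred compounds, and grown at 37 °C for at least 48 hr. Viability was read as ATP luminescence.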
TDP1 cell noCPT = qHTS for Inhibitors of human tyrosyl-DNA phosphodiesterase 1 (TDP1): qHTS in cells in absence of CPT; AID 686978, 2013; DT40 Tdp1-/- hTDP1 cells, no CPT, ATP luminescence, 48 h; 420,000 compounds, 15% hits; Potency, µM (highest dose often 46.2 µM), hits mostly inhibitors; note: nearly all actives have a fitted effect of over 55% in size
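Compound effects on proliferation are scored in DT40 Tdp1-/-;hTDP1 cells in the absence of CPT. ATP levels (CellTiter-Glo luminescence) are recorded after a ≥48 hr, 37 °C incubation.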
IL-1B inflam inh = inhibitors of inflammasome signaling (IL-1 beta secretion); activity change, % at 57.5 µM; 360,000 compounds, 4.7% hits; THP-1 LPS/ATP IL-1B secretion, AlphaLISA, 16 h; stronger effect = lower value; in the data active = activity change below about -50%; inconclusive = mostly about -30% to -49%
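THP-1 cells pretreated 1 hr with compounds (up to 57.5 uM final), then stimulated with LPS (250 ng/mL final) plus ATP (1.25 mM final); secreted IL-1B measured by AlphaLISA after 16 hr, decreased signal indicating inhibition.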
HT1080 IDH1KD tx = HT-1080 IDH1 knockdown cell toxicity (counter line) | 360,000 compounds, 2% hits | Potency, µM (highest dose often 46.1 µM), usual class: cytotoxic | HT-1080 IDH1 knockdown viability, ATP luminescence, 48 h
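IDH1KD HT-1080 cells, 750/well, RPMI + 5% FBS; compound pinned after 2 h settling; 48 h, 37 °C; CellTiter-Glo luminescence; % activity normalised to DMSO and no-cell wells; curves fitted, classed by r2 and efficacy.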
HT1080NT lethal = kills 2HG-producing HT-1080-NT fibrosarcoma cells. 360,000 compounds, 1.6% hits. Potency, µM (series often up to 46.1 µM), most hits filed as cytotoxic. AID 686970. HT-1080-NT fibrosarcoma viability, CellTiter-Glo ATP luminescence, 48 h;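 note: NT is the 2HG producing partner of a matched IDH1 knockdown line; nearly all actives have a fitted effect of over 55% in size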
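Read-out is CellTiter-Glo luminescence after 10 minutes at room temperature, following 48 hours' compound treatment of HT-1080-NT cells (750 cells/well, RPMI, 5% FBS, 37 degrees C).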
Numbers stand for hits; 0 = inactive; ? = inconclusive; - = not tested or not shown; [ ] = dose if it differs, or a comment. An excerpt weighted towards active compounds, which were near 19% of everything screened. Unless noted, calls come from the whole dose curve; as a rule, active = well fitted curve in the direction sought with a large enough effect; inconclusive = small, poorly fitted or top-dose-only effect, or another doubt; inactive = no such curve, though single readings can be large; an effect the other way counts as inactive or inconclusive.

SMILES | DT40 TDP1 CPT | TDP1 cell noCPT | IL-1B inflam inh | HT1080 IDH1KD tx | HT1080NT lethal
Cc1cc(N=Nc2ccc(C)c(N=Nc3cc(C)c(N)cc3N)c2)c(N)cc1N | ? | 12µM | 0 | 0 | 0
Cc1ccc(Nc2c(-c3ccc(N4CCOCC4)cc3)nc3ncccn23)c(C)c1 | ? | 16.4µM | ? | 0 | 0
O=S(=O)(NCc1ccc(Cl)cc1)c1ccc(N2CCCCS2(=O)=O)cc1 | 12µM | 8.2µM | - | - | -
CCCn1c(C)cc(C(=O)CN2C(=O)c3ccccc3S2(=O)=O)c1C | ? | 9.2µM | 0 | 0 | 0
CCCCc1cc(=O)oc2cc(OCC(=O)NCCN3CCOCC3)c(Cl)cc12 | 13µM | 18µM | 0 | 0 | 0
CSc1nc(C2CC2)cc(-c2cccs2)c1C#N | 0 | 0 | ? | ? | 32µM
Cc1noc(C)c1COc1ccc(C(=O)N2CCN(c3ccccc3O)CC2)cc1 | ? | 16.4µM | 0 | 0 | 0
CC(=O)c1cccc(Nc2nc(-c3cccc([N+](=O)[O-])c3)cs2)c1 | ? | ? | 0 | ? | 0
CC1=CC(C)(C)N(C(=O)c2ccccc2)c2ccc(C)cc21 | 14.6µM | 23.1µM | 0 | 0 | 0
CC(=O)Nc1ccc(Nc2nc(-c3cc4ccccc4oc3=O)cs2)cc1 | 8.2µM | 18µM | 0 | 0 | 0
N=c1cc(C2(O)CCCCC2)n2c(nc3ccccc32)s1 | ? | ? | ? | 0 | 0
CNC(=O)N(O)C1N(/N=C/c2ccc(C)cc2)C(=S)SC1(C)C (stereo not given) | 0 | 0 | 0 | 0 | 0
COc1ncccc1C(=O)NC1CCCc2c1cnn2-c1cc(C)cc(C)c1 (stereo not given) | ? | 0 | -56 | 0 | 0
C[C@H]1CN([C@@H](C)CO)C(=O)CCCn2nncc2CO[C@@H]1CN(C)C(=O)NC1CCCCC1 | 0 | 0 | 0 | 0 | 0
N#C/C(=C\c1ccc(Br)cc1)c1nc(-c2cc3cc(Br)ccc3oc2=O)cs1 | 0 | 0 | - | - | -
O=C(CSc1nc2ccccc2c(=O)n1-c1ccccc1)N1CCc2ccccc21 | ? | ? | 0 | 0 | 0
COc1cccc(C(O)c2nc(/C=C/c3ccc(C(F)(F)F)cc3)cs2)c1 (stereo not given) | ? | ? | 0 | ? | ?
CCOc1ccccc1C(=O)NCc1ccc2c(c1)OCO2 | 0 | 0 | 0 | 0 | 0
COCc1ccc(C(=O)NC2CCCc3c2cnn3-c2ccc(C)c(C)c2)o1 (stereo not given) | 18µM | ? | 0 | 0 | ?
CCn1c(CSCc2ccc(C)cc2)n[nH]c1=S | 0 | ? | 0 | 0 | 0
Cc1cc(-c2ccc(NC(=O)[C@@H]3CCCC[C@@H]3C(=O)O)c(C)c2)ccc1NC(=O)[C@@H]1CCCC[C@@H]1C(=O)O | ? | ? | 0 | 0 | 0
Cc1noc(C)c1C(=O)N1CCC1(C)C(=O)NS(=O)(=O)c1ccc(F)cc1F (stereo not given) | 0 | 0 | 0 | 0 | 0
CC1(C)Cc2c(sc3[nH]c(=S)n(Cc4ccccc4)c(=O)c23)CO1 | ? | ? | 0 | 0[9.24 µM] | ?
COc1ccc(CCC(=O)NNC(=S)Nc2cccc(C(C)=O)c2)cc1 | 0 | 0 | 0 | ? | 0
O=[N+]([O-])c1ccc(N2CCN(Cc3ccncc3)CC2)cc1 | ? | 18µM | 0 | 0 | 0
SMILES | DT40 TDP1 CPT | TDP1 cell noCPT | IL-1B inflam inh | HT1080 IDH1KD tx | HT1080NT lethal
CCCCN(C(=O)CSc1nnc(-c2ccccc2)o1)c1c(N)n(CCC)c(=O)[nH]c1=O | 0 | 0 | 0 | 0 | 0[9.24 µM]
C[n+]1ccn(CC(=O)c2cccs2)c1 | 0 | 0 | 0 | 0 | ?
C=CCNc1nc(NCCN2CCOCC2)nc(N2CCOCC2)n1 | 0 | 0 | 0 | 0 | 0
CCc1sc(C(=O)Nc2nc(-c3ccccn3)cs2)cc1C | 2.9µM | 4.1µM | 0 | ? | 0
Cc1ccc(NC(=O)CCS(=O)(=O)c2ccc3c(c2)oc(=O)n3C)c(Br)c1 | ? | 0 | - | - | -
O=C(NCCC1=CCCCC1)c1ccc2c(=O)n3nc(Nc4ccccc4)sc3nc2c1 | 2.3µM | 3.7µM | - | - | -
OC(c1ccc(F)cc1)c1nc(-c2ccncc2)cs1 (stereo not given) | 7.31µM | 7.31µM | 0 | ? | 0
[N-]=[N+]=NC[C@H](Cc1ccccc1)N1CC[C@@H](O)CCC1=O | 0 | 0 | 0 | 0 | 0
O=C(CSCc1ccc(Cl)cc1)Nc1ccccc1C(=O)N1CCOCC1 | 0 | ? | 0 | 0 | 0
COc1cccc2sc(=NC(=O)CS(=O)(=O)c3ccc(F)cc3)n(C)c12 | ? | 12µM | 0 | 0 | 0
S=C(NCC1CCCO1)Nc1ccc(Nc2ccccc2)cc1 (stereo not given) | ? | ? | 0 | 0 | 0
Cn1nc(C(=O)OCC(=O)Nc2sccc2C(N)=O)c2ccccc2c1=O | 0 | 0 | 0 | 0 | 0
COc1ccc(OC)c(C2CC(=O)c3c([nH]c(C(=O)OC(C)C)c3C)C2)c1 (stereo not given) | 0.82µM | 0.82µM | 0 | 3.26µM | 5.8µM
Cc1csc(CN(C)C(=O)CC2C(=O)NCCN2Cc2ccc(Cl)c(F)c2)n1 (stereo not given) | 0 | 0 | 0 | 0 | 0
O=C(Nc1cnccn1)Nc1cccc(Cl)c1Cl | 0 | 0 | 0 | 0 | 0
CCc1ccc2occ(CC(=O)Nc3c(C(=O)c4ccc(F)cc4)oc4ccccc34)c2c1 | 0 | ? | - | - | -
O=C(N/N=C/c1cccs1)c1n[nH]c2c1CCC2 | 4.11µM | 3.66µM | 0 | 6.51µM | 7.31µM
C/C=C/COC(=O)C1=C(C)NC(=O)NC1c1ccc2c(c1)OCO2 (stereo not given) | 0 | 0 | 0 | 0 | 0
O=C(CSc1ncnc2[nH]ncc12)Nc1nc(-c2ccc(F)c(F)c2)cs1 | 13µM | 20.6µM | -67.9 | 0 | 0
CCc1ccccc1NC(=O)C(=O)NCC(c1cccnc1)N1CCc2ccccc21 (stereo not given) | ? | 20.6µM | - | - | -
COc1cccc(-c2cnc3c(NC(C)=O)cc(-c4ccsc4)cn23)c1 | 13µM | 15µM | 0 | 0 | 0
Cc1nn(Cc2ccc(Cl)cc2Cl)c(C)c1NC(=O)NC12CC3CC(CC(C3)C1)C2 | 21µM | 18µM | 0 | 18µM | 0
CCN(C(=O)CN(C)S(=O)(=O)c1ccc2c(c1)c(=O)n(C)c(=O)n2C)c1ccc(OC)cc1 | 0 | 23µM | - | - | -
Cc1ccc(C)c(NC(=O)CCN2C(=O)c3ccccc3Sc3ncccc32)c1 | ? | 18.4µM | - | - | -
CCc1nc2ccc(C(=O)NCc3ccc(OC)cc3)cn2c1N(C)C(=O)Cc1ccccc1 | ? | 21µM | 0 | 0 | 0
SMILES | DT40 TDP1 CPT | TDP1 cell noCPT | IL-1B inflam inh | HT1080 IDH1KD tx | HT1080NT lethal
CCOC(=O)C1(Cc2ccccc2)CCN(Cc2cc(OC)c3c(c2)OCO3)CC1 | ? | ? | -83 | 0 | 0
Cc1ccc(S(=O)(=O)Nc2nc3ccccc3nc2NCC2CCCO2)cc1C (stereo not given) | 21µM | ? | 0 | 0 | 0
CC1(C)N=C(N)N=C(N)N1c1ccc(Cl)cc1 | ? | 0.34µM | - | - | -
COc1ccc(-c2cc(C(C)=O)c(C)n2CCC(=O)Nc2cc(Cl)ccc2C)cc1 | 21µM | 18µM | - | - | -
COc1ccccc1-c1nnc(C2CCN(S(=O)(=O)c3ccccc3)CC2)o1 | ? | 15µM | - | - | -
CCN(C(=O)COC(=O)COc1ccc(Cl)c(C)c1)C1CCS(=O)(=O)C1 (stereo not given) | 0 | 0 | 0 | 0 | 0
Cc1nc2ccc(NS(=O)(=O)c3ccc(Br)cc3)cc2s1 | 13µM | 5.2µM | 0 | 0 | 0
